Results filed as inconclusive are left out. The source made the active and inactive calls. Calls follow the shape of the dose curve; as a rule, active = well fitted curve in the direction sought with a large enough effect; inconclusive = small, poorly fitted or top-dose-only effect, or another doubt; inactive = no such curve, though single readings can be large; an effect the other way counts as inactive or inconclusive.
Assays:
[1] = biological target: Cytochrome P450 3A4 (Homo sapiens) (UniProt P08684); assay: qHTS Assay for Activators of Cytochrome P450 3A4 (AID 885); also: nearly all actives have a fitted effect of over 65% in size
Cytochrome P450 3A4 (Homo sapiens), sequence (P08684 whole entry, looked up): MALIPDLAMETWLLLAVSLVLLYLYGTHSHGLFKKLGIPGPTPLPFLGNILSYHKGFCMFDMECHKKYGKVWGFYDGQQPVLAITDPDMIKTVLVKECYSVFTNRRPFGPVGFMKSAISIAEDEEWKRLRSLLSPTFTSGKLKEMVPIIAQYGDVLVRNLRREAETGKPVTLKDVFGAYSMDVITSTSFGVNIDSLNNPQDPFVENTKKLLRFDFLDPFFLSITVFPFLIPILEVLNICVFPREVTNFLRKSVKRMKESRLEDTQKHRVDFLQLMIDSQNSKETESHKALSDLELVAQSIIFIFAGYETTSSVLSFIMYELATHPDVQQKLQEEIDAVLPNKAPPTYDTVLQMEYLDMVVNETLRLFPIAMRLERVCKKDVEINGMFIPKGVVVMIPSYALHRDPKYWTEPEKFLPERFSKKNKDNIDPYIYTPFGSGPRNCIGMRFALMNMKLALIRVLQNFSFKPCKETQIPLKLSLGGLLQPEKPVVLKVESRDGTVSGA
Outline: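 Human CYP3A4 dealkylates Luciferin-PPXE to luciferin, which luciferase detection converts to light. Substrate was at its KM (25uM), buffer 200mM KPO4, reaction 60 min at RT.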

[2] = Confirmation and Secondary Assay for Modulators of Hemoglobin Beta Chain Splicing at IVS2 654 locus (AID 910);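 also: per-well total GFP intensity by laser scanning cytometry after 2-day treatment; % of control where 0% means no effect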
Outline: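 HeLa cells stably carrying EGFP interrupted by mutant beta-globin IVS2-654 intron (CMV-driven) were treated with compound for 2 days at 37C; corrected splicing was scored as total peak GFP intensity per well (488 nm excitation, 500-520 nm emission).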

[3] = Confirmation and Secondary Assay for Modulators of Hemoglobin Beta Chain Splicing at IVS2 705 locus (AID 930);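 also: HeLa cells stably expressing the EGFP-705 splicing reporter; % of control where 0% means no effect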
Outline: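 HeLa cells stably carrying EGFP interrupted by mutant beta-globin IVS2-705 intron (CMV-driven) were seeded at 500 cells/well, treated next day with compound for 2 days at 37C; corrected splicing restores EGFP, read as total peak GFP intensity per well.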

[4] = biological target: Ubiquitin carboxyl-terminal hydrolase 1 (Homo sapiens) (UniProt O94782); assay: Inhibitors of USP1/UAF1: Pilot qHTS (AID 504865); also: potency is read from the fitted curve at half-maximal effect; nearly all actives have a fitted effect of over 35% in size
Ubiquitin carboxyl-terminal hydrolase 1 (Homo sapiens), sequence (O94782 whole entry, looked up): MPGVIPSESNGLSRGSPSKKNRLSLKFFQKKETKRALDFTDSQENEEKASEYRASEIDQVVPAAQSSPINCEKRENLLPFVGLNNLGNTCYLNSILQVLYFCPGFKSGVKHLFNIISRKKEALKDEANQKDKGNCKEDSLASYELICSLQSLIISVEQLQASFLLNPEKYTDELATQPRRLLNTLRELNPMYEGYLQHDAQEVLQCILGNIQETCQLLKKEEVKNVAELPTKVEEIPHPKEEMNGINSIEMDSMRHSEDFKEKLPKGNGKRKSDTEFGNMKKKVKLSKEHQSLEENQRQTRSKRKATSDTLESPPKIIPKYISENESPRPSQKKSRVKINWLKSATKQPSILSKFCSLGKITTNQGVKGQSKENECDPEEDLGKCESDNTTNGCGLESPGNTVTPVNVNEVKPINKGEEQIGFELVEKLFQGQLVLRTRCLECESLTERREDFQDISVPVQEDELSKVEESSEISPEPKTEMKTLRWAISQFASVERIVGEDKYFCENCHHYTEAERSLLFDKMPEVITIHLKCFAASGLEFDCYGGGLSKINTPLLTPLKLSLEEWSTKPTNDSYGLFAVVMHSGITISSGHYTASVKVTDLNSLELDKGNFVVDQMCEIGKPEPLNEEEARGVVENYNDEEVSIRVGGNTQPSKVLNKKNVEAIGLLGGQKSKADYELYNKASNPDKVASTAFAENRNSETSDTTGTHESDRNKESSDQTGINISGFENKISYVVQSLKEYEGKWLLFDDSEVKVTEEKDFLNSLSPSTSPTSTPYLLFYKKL
Outline: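 USP1/UAF1 complex (1nM) preincubated with compound 15 min at room temperature, then Ub-Rho substrate (150nM final) added. Fluorescence read kinetically at 480/540 nm, 6 reads every 60 seconds. Buffer: 50mM HEPES pH 7.8, 0.5mM EDTA, 0.1 mg/ml BSA, 1mM TCEP, 0.01% Tween-20.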

[5] = biological target: Luciferin 4-monooxygenase (Photinus pyralis) (UniProt P08659); assay: Biochemical firefly luciferase enzyme assay for NPC (AID 624030); also: potency is read from the fitted curve at half-maximal effect; nearly all actives have a fitted effect of over 70% in size
Luciferin 4-monooxygenase (Photinus pyralis), sequence (P08659 whole entry, looked up): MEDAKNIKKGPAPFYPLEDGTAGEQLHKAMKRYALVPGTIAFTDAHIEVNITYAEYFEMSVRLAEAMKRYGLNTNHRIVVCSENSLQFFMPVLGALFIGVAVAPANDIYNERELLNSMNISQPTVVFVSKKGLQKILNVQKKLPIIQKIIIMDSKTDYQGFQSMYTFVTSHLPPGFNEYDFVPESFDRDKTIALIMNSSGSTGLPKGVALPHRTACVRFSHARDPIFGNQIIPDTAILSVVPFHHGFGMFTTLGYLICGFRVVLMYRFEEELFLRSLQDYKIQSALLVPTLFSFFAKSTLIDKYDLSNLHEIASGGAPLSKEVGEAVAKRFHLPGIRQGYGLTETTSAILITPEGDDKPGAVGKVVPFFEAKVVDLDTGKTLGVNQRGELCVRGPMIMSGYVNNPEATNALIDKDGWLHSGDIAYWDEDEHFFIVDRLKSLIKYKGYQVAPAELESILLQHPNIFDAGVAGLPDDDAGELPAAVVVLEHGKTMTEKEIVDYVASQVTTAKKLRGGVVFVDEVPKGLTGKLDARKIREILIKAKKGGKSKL
Outline: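 Counter-screen for direct inhibition of the luciferase enzyme by approved-drug library compounds, run at 10 nM enzyme in 50 mM Tris acetate (final). Luminescence was read within 5 min of enzyme-buffer addition and normalized to PTC124 versus DMSO (0%).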

[6] = S16 Schwann cell viability assay (CellTiter-Glo assay) (AID 624031);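 also: cellular ATP luminescence as a viability measure; plate controls were DMSO-treated cells for no effect and cell-free wells for full effect; nearly all actives have a fitted effect of over 70% in size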
Outline: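 Native S16 rat Schwann cells in DMEM/10% FBS without phenol red were incubated overnight, then exposed to compounds for 24 h at 37 °C/5% CO2. Viability was read as ATP luminescence (CellTiter-Glo), normalized to no-cell wells and DMSO (0%).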

[7] = S16 Schwann cell PMP22 intronic element firefly luciferase assay (AID 624032);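 also: plate controls were DMSO for no effect and PTC124 positive control mean for full effect; nearly all actives have a fitted effect of over 30% in size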
Outline: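 Rat S16 Schwann cells stably carrying a PMP22 intronic element-driven Fluc reporter were seeded overnight, then exposed to compounds for 24 h at 37 °C. Luminescence was normalized to PTC124 (positive control) and DMSO (0% activity).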

[8] = NCATS anti-infectives library activity on HEK293 viability as a counter-qHTS vs the C. elegans viability qHTS (AID 1745854); also: % is scaled to controls: 0 for no effect and ±100 for the full control effect
Outline: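 Cytotoxicity counter-screen to a worm viability qHTS: CellTiter-Glo luminescence read 10 min after reagent addition. Compounds (final up to 41.7 uM, a 1:5 dilution series) incubated 24 hr at 37C with 1,500 HEK293 cells per well; digitonin control.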

[9] = qHTS profiling for inhibitors of Plasmodium falciparum proliferation (AID 504749); also: nearly all actives have a fitted effect of over 60% in size; also: potency is read from the fitted curve at half-maximal effect;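 as to activity, negative = inhibition: 0% = DMSO vehicle and full inhibition = artemisinin control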; settings: P. falciparum in erythrocytes, SYBR Green DNA, 72 h, at 28.7 µM (top of the series)
Outline: (§1)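 Quantitative HTS: compounds pinned into medium, infected erythrocytes added (0.3% parasitemia, 2.5% hematocrit), 72 h culture at 37 C under 5% CO2. Saponin/Triton lysis with SYBR Green I, overnight RT, then fluorescence read.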

3D7 = assay: as above; settings: P. falciparum in erythrocytes, SYBR Green DNA, 72 h; series mostly up to 28.7 µM
Outline: as §1

7G8 = assay: as above; settings: P. falciparum in erythrocytes, SYBR Green DNA, 72 h; series mostly up to 28.7 µM
Outline: as §1

AA1029 = assay: as above; settings: P. falciparum in erythrocytes, SYBR Green DNA, 72 h; series mostly up to 28.7 µM
Outline: as §1

AS120 = assay: as above; settings: P. falciparum in erythrocytes, SYBR Green DNA, 72 h; series mostly up to 28.7 µM
Outline: as §1

ATS189 = assay: as above; settings: P. falciparum in erythrocytes, SYBR Green DNA, 72 h; series mostly up to 28.7 µM
Outline: as §1

ATS95 = assay: as above; settings: P. falciparum in erythrocytes, SYBR Green DNA, 72 h; series mostly up to 28.7 µM
Outline: as §1

C2A = assay: as above; settings: P. falciparum in erythrocytes, SYBR Green DNA, 72 h; series mostly up to 28.7 µM
Outline: as §1

CP185 = assay: as above; settings: P. falciparum in erythrocytes, SYBR Green DNA, 72 h; series mostly up to 28.7 µM
Outline: as §1

CP191 = assay: as above; settings: P. falciparum in erythrocytes, SYBR Green DNA, 72 h; series mostly up to 28.7 µM
Outline: as §1

CP217 = assay: as above; settings: P. falciparum in erythrocytes, SYBR Green DNA, 72 h; series mostly up to 28.7 µM
Outline: as §1

CP237 = assay: as above; settings: P. falciparum in erythrocytes, SYBR Green DNA, 72 h; series mostly up to 28.7 µM
Outline: as §1

CP238 = assay: as above; settings: P. falciparum in erythrocytes, SYBR Green DNA, 72 h; series mostly up to 28.7 µM
Outline: as §1

CP247 = assay: as above; settings: P. falciparum in erythrocytes, SYBR Green DNA, 72 h; series mostly up to 28.7 µM
Outline: as §1

CP250 = assay: as above; settings: P. falciparum in erythrocytes, SYBR Green DNA, 72 h; series mostly up to 28.7 µM
Outline: as §1

CP252 = assay: as above; settings: P. falciparum in erythrocytes, SYBR Green DNA, 72 h; series mostly up to 28.7 µM
Outline: as §1

CP256 = assay: as above; settings: P. falciparum in erythrocytes, SYBR Green DNA, 72 h; series mostly up to 28.7 µM
Outline: as §1

CP260 = assay: as above; settings: P. falciparum in erythrocytes, SYBR Green DNA, 72 h; series mostly up to 28.7 µM
Outline: as §1

CP262 = assay: as above; settings: P. falciparum in erythrocytes, SYBR Green DNA, 72 h; series mostly up to 28.7 µM
Outline: as §1

CP265 = assay: as above; settings: P. falciparum in erythrocytes, SYBR Green DNA, 72 h; series mostly up to 28.7 µM
Outline: as §1

CP286 = assay: as above; settings: P. falciparum in erythrocytes, SYBR Green DNA, 72 h; series mostly up to 28.7 µM
Outline: as §1

CP335 = assay: as above; settings: P. falciparum in erythrocytes, SYBR Green DNA, 72 h; series mostly up to 28.7 µM
Outline: as §1

DFO2036 = assay: as above; settings: P. falciparum in erythrocytes, SYBR Green DNA, 72 h; series mostly up to 28.7 µM
Outline: as §1

DIV30 = assay: as above; settings: P. falciparum in erythrocytes, SYBR Green DNA, 72 h; series mostly up to 28.7 µM
Outline: as §1

Dd2 = assay: as above; settings: P. falciparum in erythrocytes, SYBR Green DNA, 72 h; series mostly up to 28.7 µM
Outline: as §1

ECU = assay: as above; settings: P. falciparum in erythrocytes, SYBR Green DNA, 72 h; series mostly up to 28.7 µM
Outline: as §1

FAB9 = assay: as above; settings: P. falciparum in erythrocytes, SYBR Green DNA, 72 h; series mostly up to 28.7 µM
Outline: as §1

GB4 = assay: as above; settings: P. falciparum in erythrocytes, SYBR Green DNA, 72 h; series mostly up to 28.7 µM
Outline: as §1

HB3 = assay: as above; settings: P. falciparum in erythrocytes, SYBR Green DNA, 72 h; series mostly up to 28.7 µM
Outline: as §1

ICS = assay: as above; settings: P. falciparum in erythrocytes, SYBR Green DNA, 72 h; series mostly up to 28.7 µM
Outline: as §1

JCK = assay: as above; settings: P. falciparum in erythrocytes, SYBR Green DNA, 72 h; series mostly up to 28.7 µM
Outline: as §1

N140 = assay: as above; settings: P. falciparum in erythrocytes, SYBR Green DNA, 72 h; series mostly up to 28.7 µM
Outline: as §1

P94_40 = assay: as above; settings: P. falciparum in erythrocytes, SYBR Green DNA, 72 h; series mostly up to 28.7 µM
Outline: as §1

PAD = assay: as above; settings: P. falciparum in erythrocytes, SYBR Green DNA, 72 h; series mostly up to 28.7 µM
Outline: as §1

PC15 = assay: as above; settings: P. falciparum in erythrocytes, SYBR Green DNA, 72 h; series mostly up to 28.7 µM
Outline: as §1

PC49 = assay: as above; settings: P. falciparum in erythrocytes, SYBR Green DNA, 72 h; series mostly up to 28.7 µM
Outline: as §1

SC27B = assay: as above; settings: P. falciparum in erythrocytes, SYBR Green DNA, 72 h; series mostly up to 28.7 µM
Outline: as §1

TAB109 = assay: as above; settings: P. falciparum in erythrocytes, SYBR Green DNA, 72 h; series mostly up to 28.7 µM
Outline: as §1

TAB113 = assay: as above; settings: P. falciparum in erythrocytes, SYBR Green DNA, 72 h; series mostly up to 28.7 µM
Outline: as §1

TAB165 = assay: as above; settings: P. falciparum in erythrocytes, SYBR Green DNA, 72 h; series mostly up to 28.7 µM
Outline: as §1

W2 = assay: as above; settings: P. falciparum in erythrocytes, SYBR Green DNA, 72 h; series mostly up to 28.7 µM
Outline: as §1

O=C(O)c1cc(O)c2c(c1)[C@H]([C@H]1c3cc(C(=O)O)cc(O)c3C(=O)c3c(O[C@@H]4OC(CO)C(O)C(O)C4O)cccc31)c1cccc(O[C@@H]3OC(CO)C(O)C(O)C3O)c1C2=O (stereo not given in full)
inactive: outcome [1] | Potency [2] | Potency [3] | Potency [6] | Potency [7] | Potency [8] | activity, negative = inhibition ([9]; parasite line A) -10% | activity, negative = inhibition ([9]; parasite line B) -4.26% | Potency (3D7) | Potency (7G8) | Potency (AA1029) | Potency (AS120) | Potency (ATS189) | Potency (ATS95) | Potency (C2A) | Potency (CP185) | Potency (CP191) | Potency (CP217) | Potency (CP237) | Potency (CP238) | Potency (CP247) | Potency (CP250) | Potency (CP252) | Potency (CP256) | Potency (CP260) | Potency (CP262) | Potency (CP265) | Potency (CP286) | Potency (CP335) | Potency (DFO2036) | Potency (Dd2) | Potency (ECU) | Potency (FAB9) | Potency (HB3) | Potency (ICS) | Potency (JCK) | Potency (N140) | Potency (P94_40) | Potency (PAD) | Potency (PC15) | Potency (PC49) | Potency (SC27B) | Potency (TAB109) | Potency (TAB113) | Potency (TAB165) | Potency (W2)
active: Potency [4] 10 µM | Potency [5] 16.1 µM | Potency (DIV30) 15.1 µM | Potency (GB4) 15.1 µM
